TRHR ag: qHTS for Small Molecule Agonists and Allosteric Enhancers of Human TRH Receptor: Primary Screen for Agonists; activation, % at 2 µM; TRHR cells, calcium flux fluo-8, FDSS agonist mode; Thyrotropin-releasing hormone receptor (Homo sapiens), P34981; actives 0.18% (n = 360,000); AID 493084, 2011
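Fluo-8-loaded TRHR cells; 10 s baseline, compound added, kinetic Ca2+ fluorescence read 1/s, agonist mode.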
GRP78 ERSR act: qHTS for Inducers of the Endoplasmic Reticulum Stress Response (ERSR) in Human Glioma: qHTS. Potency, µM, hits mostly activators. AID 602332, 2012. actives 0.02% (n = 420,000). U87-MG GRP78 promoter luciferase reporter, 16 h; active = well fitted activation curve with a large enough effect; note: series mostly up to about 76 µM; nearly all actives have a fitted effect of over 35% in size
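ERSR induction read as luciferase luminescence (Bright-Glo, 10 min at room temperature) in stably transfected human U87-MG glioma cells exposed to compounds for 16 h, using GRP78 as sensor.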
D1 potentiator: Potentiators of Human D1 Dopamine Receptor: qHTS; HEK293 TREx D1 cells, calcium flux, dopamine EC20 potentiation; potentiation, % at 10 µM; actives 0.036% (n = 360,000); in the data active = potentiation above about 30%
Target sequence (P21728 whole entry, looked up): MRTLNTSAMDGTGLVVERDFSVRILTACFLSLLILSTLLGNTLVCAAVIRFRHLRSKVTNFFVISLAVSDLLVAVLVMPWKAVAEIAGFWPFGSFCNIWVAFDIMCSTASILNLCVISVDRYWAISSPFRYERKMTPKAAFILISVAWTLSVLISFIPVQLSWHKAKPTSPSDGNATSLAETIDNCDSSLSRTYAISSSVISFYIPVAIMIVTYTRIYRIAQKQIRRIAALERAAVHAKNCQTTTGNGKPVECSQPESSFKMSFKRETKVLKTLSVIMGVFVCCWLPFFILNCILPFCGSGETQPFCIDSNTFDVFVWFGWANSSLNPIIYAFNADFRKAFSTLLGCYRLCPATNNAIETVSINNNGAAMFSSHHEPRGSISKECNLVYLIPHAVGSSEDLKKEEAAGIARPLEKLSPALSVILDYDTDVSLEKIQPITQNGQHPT
D1 ag: Allosteric Agonists of the Human D1 Dopamine Receptor: qHTS; D(1A) dopamine receptor (Homo sapiens), P21728; HEK293 T-REx D1 cells, calcium flux, agonist mode; activation, % at 2 µM; actives 1% (n = 360,000); AID 504660, 2011
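Inducible HEK293 T-REx D1 cells, force-coupled to calcium signalling, were plated at 4000 cells/well with tetracycline and held overnight at 30 C. After no-wash calcium dye loading, compound-evoked calcium rise over 180 s flagged agonists.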
TRHR PAM: qHTS for Small Molecule Agonists and Allosteric Enhancers of Human TRH Receptor: Primary Screen for Enhancers. TRHR cells, fluo-8 calcium fluorescence, EC20 TRH enhancement. enhancement, % at 2 µM. actives 0.66% (n = 360,000); in the data active = enhancement above about 30%
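TRHR-expressing cells loaded with fluo-8 calcium dye were read kinetically (ex 480/em 530) during compound addition, then stimulated with an EC20 of TRH (10 nM final). Enhancement of the Gq-mediated intracellular calcium response was scored.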
D1 antag: Antagonist of Human D 1 Dopamine Receptor: qHTS; actives 3.2% (n = 360,000); AID 504652, 2011; D(1A) dopamine receptor (Homo sapiens), P21728; activity change, negative = inhibition, % at 10 µM; HEK293 TREx D1 cells, calcium flux, dopamine EC80; stronger effect = lower value; in the data active = activity change below about -30%
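Calcium flux readout: force-coupled, inducible Hek293 Trex D1 line, cells induced overnight at 30 C with tetracycline, dye-loaded 30–90 min at RT. Antagonism scored against EC80 dopamine challenge given 180 s after compound.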
Hits are given with their value; ! = a repeat was not active. Most compounds without a hit are left out; they make up all but 4% or so of the library. Cut-off read from the data, not from the text of the source, unless noted: active = activation above about 30%; inactive = the rest.

Screening Cc1ccc(S(=O)(=O)N2CCN(C(=O)N3CCOCC3)C2c2ccc(N(C)C)cc2)cc1 (configuration not stated) returned TRHR ag inactive, GRP78 ERSR act inactive, D1 potentiator inactive, D1 ag inactive, TRHR PAM inactive and D1 antag inactive.
For O=C(N/N=C/c1sc(=O)[nH]c1-[n+]1ccccc1)c1ccccc1[O-] the results were TRHR ag inactive, GRP78 ERSR act inactive, D1 potentiator inactive, D1 ag inactive, TRHR PAM inactive and D1 antag inactive.
For Cc1ccc(N=Nc2c(O)[nH]c3ccc(F)cc23)cc1 the results were TRHR ag inactive, GRP78 ERSR act inactive, D1 potentiator inactive, D1 ag 117, TRHR PAM inactive and D1 antag -48.
For O=C1c2cccnc2C(Nc2ccccc2Br)N1Cc1ccco1 (configuration not stated) the results were TRHR ag inactive, GRP78 ERSR act inactive, D1 potentiator inactive, D1 ag inactive, TRHR PAM inactive and D1 antag -53.
For Cc1ccc(CNC(=O)CN(c2cccc([N+](=O)[O-])c2)S(C)(=O)=O)cc1 the results were TRHR ag inactive, GRP78 ERSR act inactive, D1 potentiator inactive, D1 ag inactive, TRHR PAM inactive and D1 antag -35.
Screening O=C(c1n[nH]c(=O)c2ccccc12)N1CCN(Cc2ccc3c(c2)OCO3)CC1 returned TRHR ag inactive, GRP78 ERSR act inactive, D1 potentiator inactive, D1 ag inactive, TRHR PAM inactive and D1 antag inactive.
For Cc1ccc(-c2nc3cccnc3s2)cc1NC(=O)C(C)C the results were TRHR ag inactive, GRP78 ERSR act inactive, D1 potentiator inactive, D1 ag 30, TRHR PAM inactive and D1 antag inactive.
O=C(CSc1nc2ccccc2o1)Nc1nc(-c2ccccc2)c(-c2ccccc2)s1 was read as TRHR ag inactive, GRP78 ERSR act inactive, D1 potentiator inactive, D1 ag inactive, TRHR PAM inactive and D1 antag -90.
COC(=O)c1ccc(N=C2S/C(=C\c3cc(C)n(-c4cccnc4)c3C)C(=O)N2C)cc1 was read as TRHR ag inactive, GRP78 ERSR act inactive, D1 potentiator inactive, D1 ag inactive, TRHR PAM inactive and D1 antag inactive.
CS(=O)(=O)N(CC(=O)NCc1ccccc1)C1CCCCC1 was read as TRHR ag inactive, GRP78 ERSR act inactive, D1 potentiator inactive, D1 ag inactive, TRHR PAM inactive and D1 antag -61.4.
For O=C(O)c1cccc(OCCN2CCCC2=O)c1 the results were TRHR ag inactive, GRP78 ERSR act inactive, D1 potentiator inactive, D1 ag inactive, TRHR PAM inactive and D1 antag -32.
For Cc1ccc(CNC(=O)CN2C(=O)NC(C)(c3ccccc3Cl)C2=O)cc1 (configuration not stated) the results were TRHR ag inactive, GRP78 ERSR act inactive, D1 potentiator inactive, D1 ag inactive, TRHR PAM inactive and D1 antag inactive.
Screening Cc1ccc(S(=O)(=O)N2CCC(C(=O)NCCc3ccccn3)CC2)cc1 returned TRHR ag inactive, GRP78 ERSR act inactive, D1 potentiator inactive, D1 ag inactive, TRHR PAM inactive and D1 antag -57.6.
CNCc1ccccc1Sc1cc(O)ccc1O was read as TRHR ag inactive, GRP78 ERSR act inactive, D1 potentiator inactive, D1 ag inactive, TRHR PAM inactive and D1 antag inactive.

From PubChem
